Measurements reported in PubChem BioAssay (NCI).
Compounds without any hit were thinned out: in the full panel of roughly 83,000, 20% have a hit.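 For each line, cells grew in 96-well plates with the test compound present at a single concentration for 48 hours.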 Values without a mark were called inactive. Active and inactive are the calls of the source. Rule for the calls: active = growth percent below 10; inactive = the rest.

Assays:
Assay in all cases: NCI-60 one-dose screen, 48 h (100 = growth as untreated, 0 = no growth, -100 = all killed)
[1] = test system: DU-145 prostate; conditions: 10 µM
[2] = test system: K-562 leukemia; conditions: 10 µM
[3] = test system: MALME-3M melanoma; conditions: 10 µM
[4] = test system: MDA-MB-231 breast; conditions: 10 µM
[5] = test system: RXF 393 renal; conditions: 10 µM
[6] = test system: SF-268 CNS; conditions: 10 µM
[7] = test system: SF-295 CNS; conditions: 10 µM
[8] = test system: SF-539 CNS; conditions: 10 µM
[9] = test system: UACC-257 melanoma; conditions: 10 µM
[10] = test system: M14 melanoma; conditions: 10 µM unless noted

SMILES | growth [1] | growth [2] | growth [3] | growth [4] | growth [5] | growth [6] | growth [7] | growth [8] | growth [9] [%] | growth [10]
COc1ccc2oc(-c3ccc(Cl)cc3)c(N3CCN(C)CC3)c2c1 | 24.3% | -24.7% (active) | 121% | 0.119% (active) | 28% | 37.2% | -54.5% (active) | -6.28% (active) | 22 | -66% (active)
COc1ccc(C(C#N)=C2C=CC(=NO)C=C2)cc1 | 72.4% | 46.6% | 103% | 96.3% | 113% | 80.9% | 106% | 79% | 58.1 | 79.1%
CCC(C)(c1ccc(O)c(C)c1)c1ccc(O)c(C)c1 | 110% | 106% | 219% | 85% | 87.4% | 89.7% | 87.8% | 93.7% | 107 | 91.6%
COc1ccc2c(c1)[nH]c1c(/C=C/c3ccccc3)nccc12 | 103% | 36.1% | 69.2% | 73.7% | 69.5% | 85.5% | 59.2% | 52.1% | 71.8 | 71.4%
O=c1[nH]cc(/C=N\Nc2ccccc2)c(=O)[nH]1 | 74.2% | 8.14% (active) | 84.4% | 63.9% | 111% | 58.5% | 45.5% |  | 78.4 | 50.8%
CCC(=O)Oc1ccc(/C=N/NC(N)=S)nc1 | 28.4% | 47.3% | 59% | 63.4% | 60.5% | 25.4% | 97.4% |  | 68.1 | 9.1% (active)
C=C1N(C)c2ccc(Cl)cc2C1(C)C | 48.9% | 13.2% | 66% | 82.7% |  | 77.4% | 67.1% | 109% | 60.4 | 72.2%
ClCCn1c(CCl)nc2ccc(Cl)cc21 | -59.3% (active) | -23.7% (active) | -64.3% (active) | -61.7% (active) | -73.9% (active) | -69.2% (active) | 25.3% | -43.9% (active) | 70.3 | -83.3% (active)
Nc1nc(N)c2cc(Sc3ccc4ccccc4c3)ccc2n1 | 30.5% | -3.38% (active) | 53% | 40.2% | 52.7% | 42.1% |  | 33.2% | 32.9 | 16.4%
CCOC(=O)[C@]1(Br)CC[C@@]1(Br)C(=O)OCC | 120% | 43.6% | 75.4% | 99.4% | 111% | 108% | 108% | 104% | 80.8 | 86.6%
COc1cc(N)ccc1Nc1c2ccccc2nc2ccccc12 | 39.7% | 1.11% (active) | 95.7% | 56.4% | 95.1% | 10.4% | 91.5% |  |  | 94.1%
S=C1SCN(CCc2ccccc2)CN1CCc1ccccc1 | 93% | 55.8% | 87.3% | 99.3% | 91.8% | 106% | 93.4% | 115% | 71.6 | 120%
O=Nc1ccc(Nc2ccccc2)cc1 | 94.9% | 13.4% | 104% | 62.5% | 86.5% | 86% | 101% | 67.7% |  | 89.7%
O=C1c2ccccc2CCC1(Br)Br | 21.8% | -13.5% (active) | -45.8% (active) | -1.14% (active) |  | 59.3% | 105% | 16.9% | 63 | 5.66% (active)
COc1cccc(C(c2cc3c(cc2O)OCO3)N2CCOCC2)c1OC (stereo unspecified) | 109% | 95.8% | 99.2% | 97.7% | 103% | 95.8% | 99.7% | 96.5% | 98.4 | 104%
N#C/C(=C/N1C(=O)/C(=C/c2ccc([N+](=O)[O-])cc2)SC1=S)c1nc2ccccc2s1 | 104% | 77.5% | 111% | 73.6% | 96.8% | 95% | 86.8% | 91.9% | 96.5 | 94.6%
CN(C)CCNc1cccc2sc3ccc(O)cc3c(=O)c12 | 43.6% | 22.7% | 1.1% (active) | 47.2% | 60.2% | 23.5% | -12.9% (active) | 35.9% |  | 53.8%
O=[N+]([O-])c1cc(S(=O)(=O)Nc2ccccc2)ccc1Cl |  | 83.9% | 105% | 110% | 114% | 99.6% | 97.2% | 102% | 88 | 88.7%
O=C1C=CC(=O)N1c1ccc(N2C(=O)C=CC2=O)cc1 | 122% | -6.5% (active) | 85.7% | 115% |  | 112% | 109% | 87% | 113 | 98.3%
O=C(CNS(=O)(=O)Cc1ccccc1)NNc1ccccc1 | 67.2% | 9.47% (active) | 91.3% |  | 120% | 60.1% | 26.2% | 61.4% | 84.5 | 31.1%
Cc1cc(Cl)ccc1NC(=O)/C(Cl)=C1/Sc2ccccc2NC1=O | 121% | 88.7% | 109% | 80.4% |  | 103% | 118% | 94% | 103 | 83.8%
N#CC(=C1C=CC(=NO)C=C1)c1ccccc1 | -66.7% (active) | 11.9% | 59.1% | -4.14% (active) |  | -24% (active) | 19.6% | -58.7% (active) | 65.6 | -36.5% (active)
COc1ccc(N)c2c1C(=O)c1ccccc1C2=O | 112% | 98.9% | 88.2% | 95.5% | 95.6% | 104% | 103% | 101% | 106 | 117%
